Experimental findings from PubChem BioAssay (Tox21) are described below.

Molecules are shown by their SMILES. The source made the active and inactive calls. Calls come from the whole dose curve; as a rule, active = well fitted curve in the direction sought with a large enough effect in the repeat runs; inconclusive = weak or mixed curves; inactive = flat fitted curve, though single readings scatter.
% is set by controls: 0 for no effect and ±100 for the full control effect.

This assay in a line: qHTS assay to test for compound auto fluorescence at 535 nm (green) in HepG2 cells (AID 720675). To be noted: green autofluorescence 485/535 nm, 1 h; series mostly up to 91.3 µM; fluorescence, % of fluorescein control: at the top concentration. From the text: National Center for Advancing Translational Sciences [NCATS]
NIH Chemical Genomics Center [NCGC]
U.S. Environmental Protection Agency [EPA]
National Institutes of Environmental Health Sciences [NIEHS]
National Toxicology Program [NTP]
U.S. Food and Drug Administration [FDA]
Compound auto fluorescence often interferes with screening of the compound library against various biological targets and signaling pathways. Some of these compounds may have fluorophoric properties. Such properties may interfere with the assay outputs resulting in false positives and/or negatives. To decrease such complications and ensure the compound activities are relevant in terms of biological response, the Tox21 10K compound library was screened for auto fluorescence.
From the fluorophores used as reporter signals in our screening assays, the auto fluorescence equivalencies of compounds against three fluorophores have been evaluated: Triamterene, Fluorescein and Rose Bengal sodium for blue, green and red fluorescence, respectively. The fluorescence intensities were measured using Excitation/Emission wavelengths at 405/460nm, 485/535nm and 540/590nm for blue, green and red labels, respectively. This assay includes the green fluorescence data.
Tox21 Assay Protocol Summary:
2,000 HepG2 cells in 5 uL of culture medium (MEM containing 10% FBS) per well were dispensed into black wall/clear bottom 1536-well plates using a Multidrop Combi Dispenser (ThermoFisher Scientific, Waltham, MA). The assay plates were incubated overnight at 37 C to allow cell attachment to the well bottom, followed by the transfer of 23 nL compound or DMSO vehicle by a pintool work station (Kalypsys , San Diego, CA). After the assay plates were incubated for 1 hr at 37 C and 5% CO2, fluorescence intensities in the assay plates were measured by an Envision (PerkinElmer, Shelton, CT) plate reader using three labels for measuring blue, green and red fluorescence at […] 460, 535 and 590 nm respectively.
In general terms: In qHTS, concentration-response curves come from the screen itself.
Take `COc1ccccc1OC(=O)Oc1ccccc1OC`: the “fluorescence, % of fluorescein control” value is 0.0882% [at 46 µM] (inactive).
The same measure, in the same setting: the value for `CCCCCOC(=O)c1ccc(O)cc1` was -0.0733% [at 95.7 µM] (inactive).
Still for that read-out and setting: for `CCOc1ccc(NC(=O)CC(C)=O)cc1` the value was -0.0511% (inactive); for `C=CC(=O)OCC(C)OCC(C)OCC(C)OC(=O)C=C` (stereo not given), 0.0931% (inactive).
In the case of `c1ccc(CNCc2ccccc2)cc1`, the “fluorescence, % of fluorescein control” value was -0.0358% (inactive).
Still for that read-out and setting: the value for `NC(N)=N/N=C/c1c(Cl)cccc1Cl` was -0.0176% [at 46 µM] (inactive); that for `CC(=O)/C(C)=C/C1C(C)=CCCC1(C)C` (stereo not given) was 0.0513% (inactive).
On the same count and under the same terms, for `CN(C)C/C=C(/c1ccc(Br)cc1)c1cccnc1` the value was -0.0027% [at 46 µM] (inactive).
On the same count and under the same terms, for `Cn1c(=O)c2c(ncn2CC(O)CO)n(C)c1=O` (stereo not given) the value was -0.21% [at 18.6 µM] (inactive).
`CC(=O)c1ccc2c(c1)[C@H](NC(=O)c1ccc(F)cc1)[C@@H](O)C(C)(C)O2`: the “fluorescence, % of fluorescein control” value is 0.0225% (inactive).
With `CC[C@H](C)[C@@H](C(=O)O)n1sc2ccccc2c1=O`, the “fluorescence, % of fluorescein control” value is 0.0455% (inactive).
On the same count and under the same terms, the value for `COc1ccc([C@@H]2Sc3ccccc3N(CCN(C)C)C(=O)[C@@H]2OC(C)=O)cc1` was 0.0143% [at 46 µM] (inactive).
`CC(=O)c1c(C)c([N+](=O)[O-])c(C(C)(C)C)c([N+](=O)[O-])c1C`: the “fluorescence, % of fluorescein control” value was -0.139% (inactive).
The same measure, in the same setting: the value for `CC(C(=O)O)c1ccc(C(=O)c2ccccc2)s1` (stereo not given) was -0.0168% [at 18.6 µM] (inactive).
The same measure, in the same setting: the value for `NCCCN(CCO)CCO` was -0.014% (inactive).
Same read-out and setting: the value for `CCOc1nc2cccc(C(=O)O)c2n1Cc1ccc(-c2ccccc2-c2nn[nH]n2)cc1` was 0.0238% [at 46 µM] (inactive); that for `O=C(O)[C@@H]1[C@H]2C[C@H]3c4[nH]c5ccccc5c4CCN3C[C@@H]2CC[C@@H]1O` was 0.513% [at 18.6 µM] (inactive); that for `O=C=NC1CCC(CC2CCC(N=C=O)CC2)CC1` (stereo not given) was -0.0257% (inactive).
As to `O=c1c2ccccc2nnn1CCl`, the “fluorescence, % of fluorescein control” value was 0.0003% (inactive).
The same measure, in the same setting: the value for `CCCCCCCCCC=O` was -0.0256% (inactive); that for `Cc1ccc2c(ccc3ccccc32)c1` was 0.0133% (inactive); that for `CCCCCCCC/C=C\CCCCCCCC(N)=O` was 0.0154% (inactive).
`Nc1ccc(C(=O)Nc2ccccc2N)cc1`: the “fluorescence, % of fluorescein control” value is 0.0136% [at 46 µM] (inactive).
On the same count and under the same terms, the value for `CC(C)NCC(O)c1cc(O)cc(O)c1` (stereo not given) was -0.0617% [at 46 µM] (inactive).
As for `CC(Cc1cccc(C(F)(F)F)c1)NCCOC(=O)c1ccccc1` (stereo not given), the “fluorescence, % of fluorescein control” value is -0.0456% [at 46 µM] (inactive).
Same read-out and setting: for `Cn1sccc1=O` the value was -0.0584% (inactive).
On to `CCCCCCCCCCCCCCCC(=O)OC/C=C(C)/C=C/C=C(C)/C=C/C1=C(C)CCCC1(C)C`, for which the call was inactive.
For the compound `CN1CCN(C2=Nc3cc(Cl)ccc3Nc3ccccc32)CC1`, the “fluorescence, % of fluorescein control” value was 0.0147% [at 46 µM] (inactive).
`O=C(O)Cc1sc(-c2ccccc2)nc1-c1ccc(Cl)cc1`: the call was inactive.
As to `Cc1ccc(O)c([C@H](CCN(C(C)C)C(C)C)c2ccccc2)c1`, the “fluorescence, % of fluorescein control” value was -0.0018% [at 46 µM] (inactive).
Still for that read-out and setting: for `CNCC[C@@H](Oc1ccccc1C)c1ccccc1` the value was -0.101% [at 46 µM] (inactive).
Same read-out and setting: for `CCCCOC(=O)/C=C\C(=O)OCCCC` the value was 0.017% [at 95.7 µM] (inactive); for `O=C(C(=O)c1ccc(Br)cc1)c1ccc(Br)cc1`, 0.0081% [at 18.6 µM] (inactive); for `Oc1ccc(O)c2c(O)cccc12`, -0.223% (inactive).
For the compound `Cc1cccc(Oc2ccccc2)c1`, the “fluorescence, % of fluorescein control” value is -0.0227% (inactive).
The same measure, in the same setting: the value for `CC(=O)/C=C/C1C(C)=CCCC1(C)C` (stereo not given) was -0.0739% (inactive); that for `CCC(C)N(C)C(=O)c1cc2ccccc2c(-c2ccccc2Cl)n1` (stereo not given) was 0.0395% (inactive).
Same read-out and setting: for `Nc1cnn([C@@H]2O[C@H](CO)[C@@H](O)[C@H]2O)c(=O)n1` the value was -0.149% (inactive).
On the same count and under the same terms, for `CCOC(=O)CC(C)C` the value was -0.012% (inactive).
Consider `O=C(c1ccccc1)c1ccc2n1CCC2C(=O)O` (stereo not given), for which the result was inactive.
